From the supplement of paper PMC7366291
Counter-ions that a name gives are not always drawn. ± gives the standard deviation of the averaged measurements.

system: Danio rerio Tg(wt1b:EGFP) embryo, pronephros; experiment: pronephric angle neck segment to proximal convoluted tubule (mean of left and right), fold change vs DMSO control; higher = larger pronephric angle; settings: 25 µM; exposure: 24-48 hpf
Procedure, shortened: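 Dechorionated Tg(wt1b:EGFP) zebrafish embryos were exposed to 25 μM compound in 0.5% DMSO, HEPES-buffered E3 with 0.003% PTU, from 24 to 48 hpf at 28.5°C. Pronephroi were imaged dorsally in agarose-filled 96-well plates (470 nm, 10 z-slices). On maximum projections, 16 reference points were set manually in Fiji and a macro computed distances and angles. Values more than 2 SD from the feature mean were excluded. Each feature is a fold change relative to the mean of same-day DMSO controls.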

Going from `N=C(N=C(N)N)N1CCOCC1` [Moroxidine hydrochloride] to `CCOC(=O)C1=C[C@]2(CC)CCCN3CCc4c(n1c1ccccc41)[C@@H]32` [Vinpocetine], the “pronephric angle neck segment” value rises from 0.903 ± 0.039 to 1.05 ± 0.039.

Compared with `Cn1c(=O)c2nc[nH]c2n(C)c1=O` [Theophylline monohydrate], `Cc1ncc([N+](=O)[O-])n1CC(C)O` (centres undefined) [Secnidazole] is lower in “pronephric angle neck segment” value: 1 ± 0.011 for the first, 0.9777 ± 0.0024 for the second.

`COc1cnc(NS(=O)(=O)c2ccc(N)cc2)nc1` [Sulfameter] and `COc1cc([S+](C)[O-])ccc1-c1nc2cccnc2[nH]1` (centres undefined) [Sulmazole] are within error of each other in “pronephric angle neck segment” value: 0.9915 ± 0.0018 for the first, 0.9818 ± 0.0097 for the second.

Going from `CC(Oc1ccccc1)C(=O)N[C@@H]1C(=O)N2[C@@H]1SC(C)(C)[C@@H]2C(=O)O` (some centres undefined) [Phenethicillin potassium salt] to `CC(C(=O)O)c1ccc(-c2ccccc2)c(F)c1` (centres undefined) [Flurbiprofen], the “pronephric angle neck segment” value rises from 0.989 ± 0.028 to 1.96 ± 0.059.

Going from `CO[C@H]1/C=C/O[C@@]2(C)Oc3c(C)c(O)c4c(c3C2=O)C2=NC3(CCN(CC(C)C)CC3)NC2=C(NC(=O)/C(C)=C\C=C\[C@H](C)[C@H](O)[C@@H](C)[C@@H](O)[C@@H](C)[C@H](OC(C)=O)[C@@H]1C)C4=O` [Rifabutin] to `C[C@]12CCC(=O)C=C1CC[C@@H]1[C@@H]2[C@@H](O)C[C@@]2(C)[C@H]1CC[C@]2(O)C(=O)CO` [Hydrocortisone base], the “pronephric angle neck segment” value falls from 1.06 ± 0.011 to 0.95 ± 0.064.

`NC1CCN(c2nc3c(cc2F)c(=O)c(C(=O)O)cn3-c2ccc(F)cc2F)C1` (centres undefined) [Tosufloxacin hydrochloride] and `COc1cc(C(=O)NS(=O)(=O)c2ccccc2C)ccc1Cc1cn(C)c2ccc(NC(=O)OC3CCCC3)cc12` [Zafirlukast] are within error of each other in “pronephric angle neck segment” value: 1.038 ± 0.0028 for the first, 1.09 ± 0.065 for the second.

`CCCN[C@H]1CCc2nc(N)sc2C1` [Pramipexole dihydrochloride] and `Nc1nc(/C(=C/CC(=O)O)C(=O)N[C@@H]2C(=O)N3C(C(=O)O)=CCS[C@H]23)cs1` [Ceftibuten] are within error of each other in “pronephric angle neck segment” value: 1.01 ± 0.046 for the first, 0.963 ± 0.019 for the second.

Going from `CCN(CC)CCNC(=O)c1cc(S(C)(=O)=O)ccc1OC` [Tiapride hydrochloride] to `CCOC(=O)NNc1nncc2ccccc12` [Todralazine hydrochloride], the “pronephric angle neck segment” value falls from 1.036 ± 0.0056 to 0.963 ± 0.031.

First: CC(C)/N=c1\cc2n(-c3ccc(Cl)cc3)c3ccccc3nc-2cc1Nc1ccc(Cl)cc1 [Clofazimine]
Second: Cc1cc(/C=C/c2ccc3cc(N(C)C)ccc3[n+]2C)c(C)n1-c1ccccc1 [Pyrvinium pamoate]
The “pronephric angle neck segment” value of the first is lower: 0.961 ± 0.0097 for the first, 1.02 ± 0.034 for the second.

Going from `C[C@@H](O)[C@H]1C(=O)N2C(C(=O)O)=C(S[C@@H]3CN[C@H](C(=O)N(C)C)C3)[C@H](C)[C@H]12` [Meropenem] to `COc1ccc([C@@H]2Sc3ccccc3N(CCN(C)C)C(=O)[C@@H]2OC(C)=O)cc1` [Diltiazem hydrochloride], the “pronephric angle neck segment” value rises from 1.0113 ± 1.4e-05 to 1.211 ± 0.0023.

`COc1ccc(CC(C)NCC(O)c2ccc(O)c(NC=O)c2)cc1` (centres undefined) [Formoterol fumarate] and `CCOc1cc(CC(=O)N[C@@H](CC(C)C)c2ccccc2N2CCCCC2)ccc1C(=O)O` [Repaglinide] are within error of each other in “pronephric angle neck segment” value: 1.05 ± 0.034 for the first, 1.06 ± 0.036 for the second.

`OCCOCCN1CCN(C2=Nc3ccccc3Sc3ccccc32)CC1` [Quetiapine hemifumarate] and `CCN(CC)C(C)CN1c2ccccc2Sc2ccccc21` (centres undefined) [Ethopropazine hydrochloride] are within error of each other in “pronephric angle neck segment” value: 0.98617 ± 0.00072 for the first, 1 ± 0.029 for the second.

Compared with `Nc1ccn([C@@H]2O[C@H](CO)[C@@H](O)[C@@H]2O)c(=O)n1` [Cytarabine], `O=C(O[C@@H]1C[C@@H]2C[C@H]3C[C@H](C1)N2CC3=O)c1c[nH]c2ccccc12` [Dolasetron mesilate] is lower in “pronephric angle neck segment” value: 0.998 ± 0.015 for the first, 0.946 ± 0.035 for the second.

`CN(C)CCCN1c2ccccc2CCc2ccccc21` [Imipramine hydrochloride] and `CN(C)CCCN1c2ccccc2Sc2ccc(Cl)cc21` [Chlorpromazine hydrochloride] are within error of each other in “pronephric angle neck segment” value: 0.996 ± 0.041 for the first, 0.974 ± 0.024 for the second.

First: Clc1ccccc1CN1CCc2sccc2C1 [Ticlopidine hydrochloride]
Second: Clc1ccc(C(Cn2ccnc2)OCc2ccsc2Cl)c(Cl)c1 (centres undefined) [Tioconazole]
The “pronephric angle neck segment” value of the first is lower: 1.008 ± 0.0084 for the first, 1.21 ± 0.085 for the second.

Going from `c1ccc2[nH]c(-c3cscn3)nc2c1` [Tiabendazole] to `COCCCOc1ccnc(C[S+]([O-])c2nc3ccccc3[nH]2)c1C` (centres undefined) [Rabeprazole Sodium salt], the “pronephric angle neck segment” value rises from 1.04 ± 0.02 to 1.11 ± 0.019.

First: Clc1ccc(COC(Cn2ccnc2)c2ccc(Cl)cc2Cl)c(Cl)c1 (centres undefined) [Miconazole]
Second: CN(Cc1ccc(C(C)(C)C)cc1)Cc1cccc2ccccc12 [Butenafine Hydrochloride]
The “pronephric angle neck segment” value of the first is higher: 1.481 ± 0.012 for the first, 1.05 ± 0.12 for the second.
